# Screens as filed in PubChem.
# Only some compounds are listed: those with a hit (about 19% of all), similar ones and a draw of the others.
# HT1080NT lethal: kills 2HG-producing HT-1080-NT fibrosarcoma cells; 1.6% of 360,000 active; AID 686970; Potency, µM (highest dose often 46.1 µM), for inactives: at the highest dose activity, negative = less viability, actives largely listed as cytotoxic; HT-1080-NT fibrosarcoma viability, CellTiter-Glo ATP luminescence, 48 h;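 note: NT is the 2HG producing partner of a matched IDH1 knockdown line; potency is the fitted concentration of half-maximal effect; 0% = DMSO-treated cells and -100% = media-only wells without cells; nearly all actives have a fitted effect of over 55% in size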
#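 HT-1080-NT fibrosarcoma cells (2HG-overproducing), 750 cells/well in RPMI with 5% FBS, dosed after 2 h and incubated 48 h at 37C. CellTiter-Glo luminescence normalized to DMSO and no-cell wells; concentration-response curves fitted and classed.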
# DT40 TDP1 CPT: growth inhibition of DT40 Tdp1-/-;hTDP1 cells with camptothecin (screen for TDP1 inhibitors); 12% of 420,000 active; AID 686979; Potency, µM (doses to about 46.2 µM), without a hit: at the top dose activity change, negative = growth inhibition, most hits filed as inhibitors; chicken DT40 Tdp1-/-;hTDP1 cells + 20 nM CPT, ATP luminescence, 48 h; note: potency is the fitted concentration of half-maximal effect; nearly all actives have a fitted effect of over 55% in size
#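 Chicken DT40 Tdp1-/- cells stably complemented with human TDP1 were seeded at 400 cells/well in medium containing 20 nM camptothecin, exposed to pin-transferred compounds, and grown at 37 °C for at least 48 hr. Viability was read as ATP luminescence.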
# HT1080 IDH1KD tx: toxicity to HT-1080 IDH1 knockdown cells (counter line). HT-1080 IDH1 knockdown viability, ATP luminescence, 48 h. 2% of 360,000 active. AID 686971. Potency, µM (titrated, usually from 46.1 µM), for the others: top-dose activity, negative = toxicity, hits mostly cytotoxic;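 note: potency is the fitted concentration of half-maximal effect; 0% = DMSO wells and -100% = cell-free medium wells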
#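 % activity derives from luminescence (CellTiter-Glo), normalised to DMSO and no-cell wells. HT-1080-IDH1KD cells, 750/well, had 48 h compound exposure at 37 °C.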
# DT40 TDP1 no CPT: qHTS for Inhibitors of human tyrosyl-DNA phosphodiesterase 1 (TDP1): qHTS in cells in absence of CPT | 15% of 420,000 active | Potency, µM (doses to about 46.2 µM), for the others: top-dose activity change, negative = growth inhibition, most hits filed as inhibitors | AID 686978, 2013 | DT40 Tdp1-/- hTDP1 cells, no CPT, ATP luminescence, 48 h; note: potency is the fitted concentration of half-maximal effect; nearly all actives have a fitted effect of over 55% in size
#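 Growth of hTDP1-complemented DT40 Tdp1-knockout cells is measured by ATP luminescence after at least 48 hr compound exposure at 37 °C, with DMSO substituting for the 20 nM CPT used in the parallel screen.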
# IL1B secr inh: inflammasome signaling inhibition, IL-1 beta readout; THP-1 LPS/ATP IL-1B secretion, AlphaLISA, 16 h; stronger effect = lower value; activity change, % at 57.5 µM; 4.7% of 360,000 active; AID 743279; in the data active = activity change below about -50%; inconclusive = mostly about -30% to -49%
#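 Secreted IL-1B measured by AlphaLISA bead assay after 16 h compound exposure of THP-1 cells; compounds (final up to 57.5 uM) added 1 h before LPS (250 ng/mL) and ATP (1.25 mM) stimulation; lower signal means less secretion.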
# Numbers without * were called inactive; ? = inconclusive; . = no result shown; [ ] = another dose, or the depositor's remark. Unless noted, calls come from the whole dose curve; as a rule, active = well fitted curve in the direction sought with a large enough effect; inconclusive = small, poorly fitted or top-dose-only effect, or another doubt; inactive = no such curve, though single readings can be large; an effect the other way counts as inactive or inconclusive. Unless noted, % is set by controls: 0 for no effect and ±100 for the full control effect.
SMILES,HT1080NT lethal,DT40 TDP1 CPT,HT1080 IDH1KD tx,DT40 TDP1 no CPT,IL1B secr inh
CCCC(=O)Nc1nc2ccc(OC)cc2s1,3%,15µM*,0%,?,11
C=CCOc1ccc(Br)cc1CNCC,-1%,-12%,5%,-7%,-10
C=C1SC(Nc2c(C)cc(C)cc2C)=NC12CCCCC2,-1%,?,0%,18µM*,-69*
COc1cc(NC(=O)N2CCc3nc(Nc4cc(Cl)cc(Cl)c4)ncc3C2)cc(OC)c1OC,?,23µM*,?,?,?
Cc1c(Cl)cccc1N=C1NC(=O)CS1,2%,-9%,-1%,-9%,-4
COc1ccc(Cl)cc1NC(=O)CSc1ccc(-c2sc(C)nc2C)nn1,.,13µM*,.,10µM*,.
COc1cccc(C2CC(=O)Nc3cc(C)c(C)cc32)c1 (stereo unspecified),?,?,-25%,15µM*,38
CC(=O)Nc1cccc(-c2ccnc3c2CC(C)(C(=O)Nc2cccc(NS(C)(=O)=O)c2)O3)c1 (stereo unspecified),-16%,-7%,-26%,-28%,-19
Cc1cccc(-c2noc(-c3ccc(N4CCCC4)c([N+](=O)[O-])c3)n2)c1,.,-21%,.,?,.
O=C(Cc1nc(-c2ccc([N+](=O)[O-])cc2)cs1)Nc1ccccc1,0%,22µM*,-5%,16µM*,-24
Cc1nc2ccc(NC(=O)CSc3ccccc3)cc2s1,4%[9.24 µM],?,4%,?,5
COC(=O)c1cc(NC(=O)c2cc(-c3ccc(Cl)cc3)oc2C(F)(F)F)ccc1N1CCOCC1,?,?,?,18µM*,?
CCc1ccc(NC(=O)Cn2c(=O)n(CCCC(=O)NCc3ccccc3OC)c(=O)c3ccccc32)cc1,.,-16%,.,-17%,.
COc1cccc(N2CCN(Cc3nnnn3C3CCCCC3)CC2)c1,-3%,-24%,-17%,-33%,33
COC(=O)c1c(C)oc2ccc(NS(=O)(=O)c3cc(OC)ccc3OC)cc12,?,10µM*,?,10µM*,8
Cn1c(CSCc2ccc(Cl)cc2)nnc1SCC(=O)Nc1nc2ccccc2s1,2%,-28%,5%,?,23
C[C@H]1CC[C@@]2(O[C@@H](CCO)C[C@H](O)[C@H]2O)O1,1%,2%,-1%,-9%,0
CC(=Nc1ccccc1)C1=C(O)C(Cc2cccc(F)c2)NC1=O (stereo unspecified),0.026µM*,0.0058µM*,?,0.1µM*,71
COc1cc(OC)c(NC(=O)c2nn(C)c3c2COc2ccccc2-3)cc1Cl,.,7%,.,16%,.
O=C(Nc1ccccc1)c1sc2cc(C(F)(F)F)cnc2c1-c1cccs1,0%,13µM*,15%,12µM*,14
CCOC(=O)c1cccc(NC(=O)CCn2c(-c3ccc(F)cc3)cc(C(=O)OCC)c2C)c1,.,21µM*,.,13µM*,.
CC(CNC(=O)Cn1c(-c2cccs2)cc2ccccc21)c1ccccc1 (stereo unspecified),.,21µM*,.,?,.
CCc1ccc(CNC(=O)CSc2cc(=O)n(CC)c3ccccc23)cc1,.,21µM*,.,8.2µM*,.
COc1ccc(CCNC(=O)CCc2c(C)nc3cc(-c4ccccc4)nn3c2C)cc1OC,.,16µM*,.,26µM*,.
COCCn1c(N)c(Sc2ccc(C)cc2)c(=O)[nH]c1=O,22%,-1%,15%,-5%,9
SMILES,HT1080NT lethal,DT40 TDP1 CPT,HT1080 IDH1KD tx,DT40 TDP1 no CPT,IL1B secr inh
COc1cc(/C=C/C(=O)N2CCN(c3ccccn3)CC2)cc(OC)c1OC,7%,?,6%,23µM*,0
CSc1nnc(NC(=O)c2cc3ccccc3oc2=O)s1,28%,?,2%,-19%,-8
CCC(=O)N1CCN(c2nc(CC)nc3sc4c(c23)CCCC4)CC1,-28%,-27%,-15%,?,-23
O=C(c1cccc(NS(=O)(=O)c2ccccc2)c1)N1CCCCC1,-6%,-1%,3%,-22%,25
CCOc1ccc(C(=O)C(C)OC(=O)C2CCN(c3ccc(C(F)(F)F)cn3)CC2)cc1 (stereo unspecified),-14%,16µM*,-11%,23µM*,25
Nc1nc(Cl)c(C=O)c(N2CCCCC2)n1,?,0%,?,-2%,-95*
O=C(C1CCN(Cc2ccc(Cl)cc2)CC1)N1CCN(C(c2ccccc2)c2ccccc2)CC1,?,?,?,12µM*,-53*
COc1cc(NC(=O)CCS(=O)(=O)c2ccc3c(c2)CC(=O)N3C)cc(OC)c1OC,.,-13%,.,-14%,.
C/C(=N\Nc1nc(C)cc(-c2ccccc2)n1)c1cccc(N)c1,-8%,?,-1%,21µM*,5
COc1ccc(CNc2cc(C)nc3ccc(OC)cc23)cc1,?,?,15µM*,21µM*,-93*
COc1ccc(CN(C(=O)Nc2cc(C)ccc2C)C2CCN(C(C)=O)CC2)cc1,.,-7%,.,?,.
Nc1nnc(SC2CC(=O)N(c3ccccc3)C2=O)s1 (stereo unspecified),2%,7.3µM*,2%,3.3µM*,-89*
O=C(CCNS(=O)(=O)c1ccccc1C(F)(F)F)N1CCCCCCC1,6%,-27%,2%,2%,-2
O=C1CC(c2ccccc2O)Oc2ccc(O)cc21 (stereo unspecified),.,-11%,.,-20%,.
O=C(Cn1ncn2c(cc3ccccc32)c1=O)NCc1ccc(F)cc1,.,5.8µM*,.,4.1µM*,.
CCOC(=O)C[n+]1c(C)ccc2c1CCC2,-10%,-8%,-3%,4%,8
